Source: PubChem BioAssay
A selection: hits, their analogues and other compounds. The true share with any hit is near 1%.
TNAP act mid DEA – human TNAP enzyme activators, primary screen, biochemical, luminescent, intermediate phosphate acceptor level. 64,000 tested, under 10 active. purified TNAP, CDP-star luminescence, 100 mM DEA, 30 min; stronger effect = higher value; scale: 0 levamisole-inhibited, 1 vehicle-only enzyme. activation factor at 20 µM. Alkaline phosphatase, tissue-nonspecific isozyme (Homo sapiens), P05186;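 active = activation factor of at least 2 at 20 µM, relative to controls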
MKP-1 inh – MKP-1 phosphatase inhibitors, primary screen, biochemical, in vitro | 0.15% of 65,000 active | recombinant MKP-1, OMFP hydrolysis fluorescence | AID 374, 2006 | inhibition, %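 (compounds tested at a single concentration somewhere between 10 and 100 µM)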 | Dual specificity protein phosphatase 1 (Homo sapiens), P28562;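 active = inhibition above about 50%, limit read from the data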;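 also: 0% = DMSO max control wells and 100% = wells with enzyme stopped by NaOH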
BAP1 inh – inhibitors of BAP1 deubiquitinase, primary screen, biochemical, Ub-AMC fluorescence, kinetic; Ubiquitin carboxyl-terminal hydrolase BAP1 (Homo sapiens), Q92560; AID 436, 2006; calls only at 20 µM; recombinant BAP1, Ub-AMC hydrolysis fluorescence kinetic; stronger effect = lower value; 0.48% of 72,000 active;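 active = activity remaining at or below 50% of control, provided the compound also passes the data quality filters; inactive = the rest, including low values that fail the filters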;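 also: 100% = DMSO wells rate and 0% = substrate alone blank rate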
Cdc25B block – inhibitors of Cdc25B phosphatase catalytic domain, primary screen, biochemical, OMFP fluorescence | inhibition, %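 (compounds tested at 10 µM final in the well)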 | M-phase inducer phosphatase 2 (Homo sapiens), P30305 | 0.1% of 65,000 active | recombinant Cdc25B, OMFP fluorescence Ex485/Em525 | AID 368, 2006; in the data active = inhibition above about 50%
HePTP inhibitor – inhibitors of human HePTP phosphatase, primary screen, biochemical, absorbance, leukemia target; Tyrosine-protein phosphatase non-receptor type 7 (Homo sapiens), P35236; recombinant HePTP phosphatase activity, OD absorbance; inhibition, % at 20 µM; 0.64% of 110,000 active; in the data active = inhibition above about 50%;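 also: plate controls were vehicle for no effect and reference inhibitor for full effect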
Ec RNAP inh – E. coli RNAP inhibitors, biochemical. DNA-directed RNA polymerase subunit beta (Escherichia coli (strain K12)), P0A8V2. E. coli RNA polymerase, fluorescence transcription assay. inhibition, %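 (tested at 10 µM)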. 0.2% of 62,000 active. AID 559, 2006; in the data active = inhibition above about 20%;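 also: 0% = enzyme without compound and 100% = no enzyme blank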
* = called active by the depositor.

`O=C1CC(NCc2ccco2)C(=O)N1CCc1ccccc1` (stereo not drawn) gave TNAP act mid DEA 1, MKP-1 inh -6, BAP1 inh inactive, Cdc25B block 53*, HePTP inhibitor 7 and Ec RNAP inh 2.
`O=C(CC1Nc2ccccc2NC1=O)NC1CCCCC1` (stereo not drawn) gave TNAP act mid DEA 0.9, MKP-1 inh -18, BAP1 inh inactive, Cdc25B block 0, HePTP inhibitor 2 and Ec RNAP inh 5.
For N#CC1=C(N)NC(SCC(=O)c2ccc(Cl)cc2)=C(C#N)C12CCCC2 the results were HePTP inhibitor 104*.
O=[N+]([O-])c1cc([N+](=O)[O-])c2oc(-c3ccccc3)c(Br)c2c1O was read as HePTP inhibitor 104*.
COC1CCCCC1N1CCN(C(=O)c2ccco2)CC1 (stereo not drawn) was read as HePTP inhibitor 2.
For CC(=O)NC1=NC(=O)/C(=C/c2cc(C)n(-c3ccc(C(=O)O)cc3)c2C)S1 the results were HePTP inhibitor 61*.
For COc1ccc(N/C(C)=C\C(=O)Nc2ccccc2)cc1 the results were HePTP inhibitor -15.
O=c1oc2cc(O)c([N+](=O)[O-])cc2cc1-c1csc(-c2cc3ccccc3oc2=O)n1 was read as HePTP inhibitor 84*.
Screening O=C(NCc1ccc(Cl)cc1Cl)C(=O)NC1CCCC1 returned HePTP inhibitor 61*.
Screening NC1=NC(=O)/C(=C/c2ccc(-c3cc([N+](=O)[O-])ccc3Cl)o2)S1 returned HePTP inhibitor 99*.
For COc1ccc(-c2nc(-c3ccc(C)cc3)no2)cc1 the results were HePTP inhibitor -4.
Screening O=C(/C=C/c1ccc(-c2cccc(Br)c2)o1)c1cccs1 returned HePTP inhibitor 4.
For CCCCCCCNc1nc(OC)nc(N2CCCCC2)n1 the results were HePTP inhibitor -10.
Screening CCOC(=O)c1c(C)[nH]c(N=Nc2ccc(C)cc2)c1C returned HePTP inhibitor 4.
For COc1ccc(NC(=O)c2nc[nH]c2C(=O)Nc2ccc(OC)cc2)cc1 the results were HePTP inhibitor 0.
Screening CC/C(=N\NC(=O)c1ccc(C)o1)c1ccccc1O returned HePTP inhibitor -18.
For COc1ccc(N/C=C(/C2=CC(=O)C=CC2=O)[N+](=O)[O-])cc1 the results were HePTP inhibitor 58*.
`CCn1cc(C(=O)NCc2ccco2)c(=O)c2cc(S(=O)(=O)N3CCCCCC3)ccc21` gave TNAP act mid DEA 0.9, MKP-1 inh 36, BAP1 inh inactive, Cdc25B block -11, HePTP inhibitor -10 and Ec RNAP inh -5.
O=C(/C=C/c1ccco1)Nc1cccc([N+](=O)[O-])c1 was read as HePTP inhibitor 62*.
Screening COc1ccccc1-c1nnc(SC/C(O)=C(\C#N)c2nc3ccccc3[nH]2)n1C1CCCCC1 returned TNAP act mid DEA 1, MKP-1 inh 38, BAP1 inh inactive, Cdc25B block 26, HePTP inhibitor 2 and Ec RNAP inh 15.
For O=[N+]([O-])c1ccc(Cl)c(-n2ncnc2-c2ccc(Br)cc2)c1 the results were HePTP inhibitor 1.
`Cc1ccc(N=C2NC(=O)/C(=C/c3cccc(O)c3)S2)cc1Cl` gave HePTP inhibitor 60*.
For O=C(/C=C/c1ccccc1)NC(=S)Nc1cccc(NC(=O)c2ccccc2Cl)c1 the results were HePTP inhibitor -17.
O=C(N/N=C/c1ccc(OC(=O)c2ccc(Br)cc2)cc1)c1cccc([N+](=O)[O-])c1 was read as HePTP inhibitor 52*.
COc1ccc(C2NC(=S)NC(C)=C2C(=O)OCCOc2ccccc2)cc1 (stereo not drawn) was read as HePTP inhibitor 4.
`CC1(C)Cc2c(sc3[nH]c(=S)n(CCc4ccccc4)c(=O)c23)CO1` gave HePTP inhibitor -7.
Screening COc1ccc(-c2nc3ccccc3c(C(=O)Nc3ccc(C)cc3)c2C)cc1 returned HePTP inhibitor 104*.
O=C(O)CCC(=O)N1CCc2cc(S(=O)(=O)N3CCN(c4ccc(F)cc4)CC3)ccc21 was read as TNAP act mid DEA 1, MKP-1 inh 15, BAP1 inh inactive, Cdc25B block 2 and Ec RNAP inh 2.
Cc1cccc(-n2c(-c3ccccc3)nc3c(cnn3-c3ccccc3)c2=O)c1 was read as HePTP inhibitor 7.
O=C1NC(=O)C(=Cc2ccc(Cl)c([N+](=O)[O-])c2)C(=O)N1 was read as HePTP inhibitor 96*.
`O=C(Nc1ccon1)c1cc(-c2ccccc2)nc2ccccc12` gave TNAP act mid DEA 0.9, MKP-1 inh -7, BAP1 inh inactive, Cdc25B block -7, HePTP inhibitor 4 and Ec RNAP inh 21*.
`CCCCCCCCc1nnc(NC(=O)C(C)(C)C)s1` gave HePTP inhibitor -8.
`N#C/C(=C\c1c[nH]c2ccccc12)C(=O)Nc1ccc(F)cc1` gave HePTP inhibitor -10.
`CCOC(=O)C1=C(O)/C(=C\c2ccc(OC)cc2)SC1=Nc1cccc(Cl)c1` gave HePTP inhibitor -4.
Screening CC(C)c1ccc(N2C(=O)/C(=C/c3cc(Cl)c(O)c(Cl)c3)C(=O)NC2=S)cc1 returned HePTP inhibitor 0.
Screening Cc1cc(NC(=O)c2ccc(-c3ccc(Cl)cc3)o2)ccc1NC(=O)c1ccco1 returned HePTP inhibitor 61*.
